14-3-3 Bad inh – inhibitors of 14-3-3 zeta/Bad binding, primary screen, biochemical, TR-FRET, bovine 14-3-3 zeta; 14-3-3 protein zeta/delta (Bos taurus), P63103; 220,000 compounds, 0.71% hits; TR-FRET 14-3-3zeta/Dy647-pBad peptide displacement, 1 h; inhibition, % at 21.7 µM;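 active means inhibition above about 70%, limit read from the data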
Efa HMGR inh – inhibitors of E. faecalis class II HMGR, primary screen, biochemical, Enterococcus faecalis. HMG-CoA reductase (Enterococcus faecalis, mvaE). inhibition, % at 10 µM. 190,000 compounds, 0.41% hits. purified E. faecalis HMGR, NADPH absorbance 340 nm kinetic;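 active means inhibition above a set limit, the median over all tested compounds plus 3 SD, cut at about 9.5% in these data; inconclusive means no clear call, values can overlap the other calls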;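 further: enzyme runs in reverse so mevalonate oxidation gives rising NADPH absorbance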
dFosB act-1 – activators of delta FosB homodimer, primary screen, biochemical, fluorescence polarization, TAMRA-CDK5 oligo, single point | Protein FosB (Mus musculus), P13346 | purified delta FosB; percent of positive-control signal above neutral wells | activation, % at 25 µM | 340,000 compounds, 0.99% hits | AID 493131, 2011;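 active means mean activation above about 17%, with every replicate also reaching it, limit read from the data, passing the limit was not always enough; inconclusive means only one of the two conditions met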
Target sequence (P13346 whole entry, looked up): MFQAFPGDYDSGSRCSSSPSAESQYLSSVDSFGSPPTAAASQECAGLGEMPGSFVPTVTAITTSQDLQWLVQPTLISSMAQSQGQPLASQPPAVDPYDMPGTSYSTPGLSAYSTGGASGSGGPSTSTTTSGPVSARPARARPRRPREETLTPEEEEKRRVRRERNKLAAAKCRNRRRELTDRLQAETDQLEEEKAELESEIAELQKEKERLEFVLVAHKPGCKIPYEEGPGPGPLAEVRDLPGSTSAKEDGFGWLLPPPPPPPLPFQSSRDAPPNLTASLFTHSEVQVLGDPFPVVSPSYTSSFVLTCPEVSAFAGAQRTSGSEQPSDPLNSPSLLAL
NCF1 inh – p47phox/p22phox peptide binding inhibitors, primary screen, biochemical, uHTS, NADPH oxidase regulatory subunit | inhibition, % at 24.7 µM | 220,000 compounds, 0.53% hits | Neutrophil cytosol factor 1 (Homo sapiens), P14598 | AID 1274, 2008 | fluorescence polarization, 2 h;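 active means inhibition above about 30%, limit read from the data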
dFosB act-2 – activators of mouse delta FosB DNA binding, confirmation, biochemical, fluorescence polarization, TAMRA-CDK5 oligo, cherry-picked samples; 2,400 tested, under 10 active; shares compounds with dFosB act-1; activation, % at 24.9 µM; purified delta FosB; normalised: neutral wells 0, positive control 100; AID 588690, 2011;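 active means highest replicate activation at or above 34% and every replicate reaching that threshold; inconclusive means meets only one of the two criteria; inactive means meets neither criterion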;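 further: higher polarization means more probe DNA bound by delta FosB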
Numbers stand for hits; – = inactive; ? = inconclusive; · = no result shown. Rows were chosen to be rich in hits. Some 1.9% of all compounds tested hit in one or more screens of this group.

SMILES	14-3-3 Bad inh	Efa HMGR inh	dFosB act-1	NCF1 inh	dFosB act-2
COC(=O)c1ccc(NC(=O)c2cccc(NC(=O)c3ccco3)c2)cc1	·	·	16.9	·	–
COc1nc(-c2ccc(Cl)cc2)ccc1-c1noc(-c2ccco2)n1	–	–	30	–	–
Cc1ccc(OCC(=O)Nc2ccc(-c3nc4ncccc4o3)cc2)c(C)c1	–	–	73	–	–
Cc1cc(=O)n(C)c2ccc(S(=O)(=O)N3CCOCC3)cc12	·	·	–	·	·
O=C(COC(=O)c1cc(Br)ccc1O)NNC(=O)c1ccc(Cl)cc1	·	·	25.9	·	–
COc1ccc(Cn2c(C)c(C)c(C#N)c2NC(=O)Nc2cccc(C)c2)cc1	–	–	62.8	–	–
CC(=O)c1ccc(NC(=O)c2ccc(COc3ccccc3[N+](=O)[O-])o2)cc1	–	–	26.6	–	–
CC(C)(C)c1ccc(OC(=O)CN2C(=O)C3C4CCC(C4)C3C2=O)cc1 (stereo not drawn)	–	–	–	–	·
COc1ccc(-c2cc(C(=O)Nc3nc4c(C)cccc4s3)c3ccccc3n2)cc1OC	–	–	39	–	–
O=C(COc1ccccc1)Nc1nnc(-c2ccc(Cl)cc2)o1	·	·	–	·	·
C[C@H](NC(=O)C1CCN(S(=O)(=O)c2ccccc2)CC1)C(=O)NCc1cccc(Cl)c1	·	·	–	·	·
COc1ccc(CSCC(=O)N/N=C/c2ccc(OCC(=O)N3CCCCC3)cc2)cc1	–	–	–	–	·
COc1cccc(Nc2nc(N)c([N+](=O)[O-])c(NCc3ccccc3)n2)c1	–	·	50.6	–	–
COc1ccc(-c2cc(C(=O)Nc3cc(S(=O)(=O)N4CCOCC4)ccc3N3CCOCC3)c3ccccc3n2)cc1	–	–	34.3	–	–
CN(C)S(=O)(=O)Oc1ccsc1C(=O)Nc1cccc(Cl)c1Cl	–	–	–	–	·
O=C(COc1ccc(F)cc1)NCCN1CCCC1	·	·	–	·	·
CN(C)CCCNc1ccc(-c2n[nH]c(=O)c3ccccc23)cc1[N+](=O)[O-]	·	·	–	·	·
Cc1ccc(C(=O)CCNc2cccc(Br)c2)o1	–	–	–	–	·
Cc1cc(C(=O)N[C@@H](c2ccccc2)[C@]2(C)C[C@H]2[C@@H](C)C(=O)Nc2ccc3ccccc3c2)no1	–	–	–	–	·
CCC(C(=O)NCc1ccco1)N(Cc1cccs1)C(=O)CNS(=O)(=O)c1ccccc1 (stereo not drawn)	·	–	–	–	·
CC(=O)Oc1ccc2c(=O)c(N3C(=O)c4ccccc4C3=O)c(C)oc2c1C	–	–	–	–	·
O=c1[nH]c(/C=C/c2ccc(OC(F)F)cc2)nc2c1cnn2-c1ccccc1	–	–	65	–	–
CC(=O)N1CCN(C2=Nc3cccc4cccc2c34)CC1	–	–	17	–	–
O=C(Nc1ccc(Cl)cc1)Nc1ccc(-c2cnco2)cc1	·	·	39.3	·	–
CCOc1ccc(NC(=O)/C=C/c2ccc(OC)cc2)c([N+](=O)[O-])c1	–	–	–	–	·
SMILES	14-3-3 Bad inh	Efa HMGR inh	dFosB act-1	NCF1 inh	dFosB act-2
O=C(CSc1nccn(-c2cccc(F)c2)c1=O)Nc1ccc(Cl)cc1F	·	·	21	·	–
CCCc1cc(=O)[nH]c(SCC(=O)Nc2cccc3ccccc23)n1	·	·	21.7	·	–
Cc1cccc(COc2ccc(/C=N/NC(=O)c3nnn(-c4nonc4N)c3COc3ccc(F)cc3)cc2)c1	–	·	27	–	–
COc1ccc(CNc2c(C(=O)O)cnc3c2cnn3C)cc1	–	–	–	–	·
O=C(N/N=C1\CCc2ccccc21)c1ccccc1Cl	–	–	–	–	·
O=C(Nc1ccc(Cl)c(Cl)c1)c1ccc(Cl)c(Cl)c1	–	·	33	–	–
Cc1ccc(Nc2nc3ccccc3s2)c(C)c1	–	–	–	–	·
COc1ccc(OC)c(-c2[nH]nc3c2C(c2ccco2)C(C#N)=C(N)O3)c1 (stereo not drawn)	–	–	–	–	·
NC(=O)c1ccc(NC(=O)COC(=O)c2cc3ccccc3cc2O)cc1	·	·	36.1	·	–
CSc1cccc(NC(=O)c2nnn(CC(=O)Nc3cc(C)cc(C)c3)c2N)c1	·	·	64.2	·	–
Cc1ccc(C(=O)OCC(=O)NCc2ccco2)s1	–	–	–	–	·
Cc1cc(NC(=O)CSc2nnc(Nc3ccccc3C)s2)no1	–	·	62	–	–
COc1ccc(CC(=O)Nc2ccc(C)cc2O)cc1S(=O)(=O)N1CCOCC1	·	·	–	·	·
Cc1ccc(NC(=O)Cn2nnc(C(=O)NCc3ccc(Cl)cc3)c2N)cc1F	·	·	76.9	·	–
